Rows were chosen to be rich in hits. Some 2.4% of all compounds tested hit in one or more screens of this group.
CHRM1 agonist – human M1 muscarinic receptor agonism. P11229. CHO-K1 hM1, Fluo-8 calcium fluorescence, agonist mode; 0% DMSO, 100% acetylcholine EC100. activation, % at 3 µM. 360,000 tested, 0.33% active;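 active means activation above the run's mean compound activation plus 3 SD, cut at about 16% in these data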;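 further: peak over basal fluorescence ratio within a 140 s kinetic read after compound addition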
Target sequence (P11229 whole entry, looked up): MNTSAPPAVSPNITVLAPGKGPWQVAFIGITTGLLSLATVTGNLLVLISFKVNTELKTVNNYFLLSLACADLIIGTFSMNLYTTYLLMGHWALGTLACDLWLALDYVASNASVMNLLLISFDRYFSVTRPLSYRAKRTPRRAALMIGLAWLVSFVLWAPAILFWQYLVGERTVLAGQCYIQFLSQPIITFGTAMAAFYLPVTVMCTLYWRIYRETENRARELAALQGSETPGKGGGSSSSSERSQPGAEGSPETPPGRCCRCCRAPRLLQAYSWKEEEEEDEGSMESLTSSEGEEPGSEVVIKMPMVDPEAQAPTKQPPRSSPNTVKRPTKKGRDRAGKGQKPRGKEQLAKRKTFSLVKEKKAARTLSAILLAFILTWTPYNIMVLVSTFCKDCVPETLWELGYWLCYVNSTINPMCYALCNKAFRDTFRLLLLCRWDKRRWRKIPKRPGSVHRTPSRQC
CHO-K1 Ca antag – M1 antagonist counterscreen hit in parental CHO-K1 cells. 360,000 tested, 0.6% active. ATP-induced calcium, Fluo-8 fluorescence. inhibition, % at 3 µM. AID 602250;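 active means inhibition above a per-plate cutoff, the plate's mean sample inhibition plus 3 SD, cut at about 24% in these data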;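 further: 0% = DMSO plus EC80 ATP and 100% = DMSO alone without ATP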
M1 ag parental – counter-screen for M1 agonists: effect in parental CHO-K1 cells | 360,000 tested, 0.48% active | activation, % at 3 µM | AID 602248 | Fluo-8 calcium fluorescence; scaled to maximal ATP response, vehicle zero; in the data active means activation above about 15%;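 further: untransfected CHO-K1 host cells lacking M1 receptor as counterscreen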
CHO-K1 Ca PAM – counter-screen for M1 PAMs: effect in parental CHO-K1 cells; AID 602247; 360,000 tested, 0.02% active; ATP EC20, Fluo-8 calcium fluorescence; 0% at ATP EC20, 100% at ATP max; activation, % at 3 µM;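 active means activation above the run cutoff, the mean activation of all test compounds plus 3 SD, cut at about 40% in these data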;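 further: peak over basal fluorescence ratio in a 140 s read after ATP addition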
M1 PAM – potentiates human M1 receptor response to acetylcholine | activation, % at 3 µM | AID 588819 | CHO-K1 hM1, Fluo-8 calcium fluorescence, ACh EC20; 0% = ACh EC20, 100% = maximal ACh | 360,000 tested, 0.088% active; in the data active means activation above about 19%, passing the limit was not always enough
CHRM1 antagonist – blocks human M1 muscarinic receptor; CHO-K1 hM1, Fluo-8 calcium fluorescence, ACh EC80 antagonist; 360,000 tested, 1.3% active; P11229; inhibition, % at 3 µM; AID 588852;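 active means percent inhibition above its own plate's cutoff, namely the mean of that plate's compound wells plus 3 SD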;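 further: peak over basal fluorescence ratio during 140 s after agonist addition; 0% = ACh EC80 plus DMSO and 100% = DMSO alone without agonist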
* marks the source's active call; other numbers are inactive results.

SMILES	CHRM1 agonist	CHO-K1 Ca antag	M1 ag parental	CHO-K1 Ca PAM	M1 PAM	CHRM1 antagonist
O=C1NC(=S)SC1=Cc1ccccc1Cl	0	-18	8	0	-2	0
COc1ccccc1C(=O)Nc1sc(C(=O)N2CCCC2)c(C)c1C#N	-8	-1	1	17	13	-11
CNC(=O)COC(=O)CCC(=O)c1cccs1	0	-14	1	18	11	-10
COc1ccc(N2C(=O)CCC(C(=O)O)C2c2ccc(OC)c(OC)c2)cc1 (configuration not stated)	-5	-5	0	13	5	3
O=S(=O)(c1ccccc1)N1CCC(O)(CSc2ccccc2)CC1	2	6	3	-10	-1	11
OC(COCc1ccco1)CN1CCN(C(c2ccccc2)c2ccccc2)CC1 (configuration not stated)	-5	-9	0	10	-21	67*
CCCN=C1CC(C)(C)CC(=O)/C1=C(/O)CCC	-6	4	18*	16	-4	11
CCN(c1ccccc1)S(=O)(=O)c1ccc(C(=O)NCC(c2ccccc2OC)N2CCCC2)cc1 (configuration not stated)	-7	-8	3	9	-10	9
C/C(=N/NC(=O)CNc1ccc(C)cc1)c1ccc(Br)s1	8	2	21*	3	4	0
Cc1cccc(C)c1OCC(O)CNC(C)c1ccccc1 (configuration not stated)	-2	-17	8	11	7	-15
S=C(Nc1ccc2nsnc2c1)NC1CCCCC1	-3	-11	4	0	-10	5
CCOC(=O)/C=C1/SCC(=O)N1CC(=O)NC12CC3CC(CC(C3)C1)C2	-1	-10	0	30	13	-24
COc1cc(C(=O)NNC(=S)NC(=O)c2ccc(Cl)cc2)cc(OC)c1OC	33*	-1	10	-10	-14	0
CC(OC(=O)/C(C#N)=C/c1ccc(N(C)C)cc1)C(=O)N(C)Cc1ccccc1 (configuration not stated)	15	8	14	-5	-17	30*
C[C@H]1CN([C@@H](C)CO)C(=O)CCCn2cc(nn2)CO[C@@H]1CN(C)C(=O)c1ccc(N2CCN(C)CC2)cc1	-12	23	0	-7	-8	13
COc1ccc(C(=O)N/C(=C\c2cccs2)C(=O)N2CCN(C)CC2)cc1OC	-6	-8	1	13	12	-11
CC(=O)Oc1cc2c(cc1Cl)C1(CC(c3ccccc3Cl)O2)CC(C)(C)NC(=S)N1 (configuration not stated)	-3	-5	0	11	-12	47*
CC1(C)Cc2cccc(OCC(=O)Nc3ccccc3N3CCOCC3)c2O1	-3	7	0	3	-13	30*
CCc1nnc(NC(=O)C2=CCN(S(=O)(=O)c3ccccc3)CC2)s1	-3	-16	1	23	3	-9
O=C(NCc1cccs1)c1cc(-c2ccc(O)cc2)on1	17*	5	5	-4	4	-16
CC(C)(C)OC(=O)NNC(=S)NCc1ccc(Cl)cc1	0	-5	0	19	12	-15
O=C(NCCC(=O)N1CCN(c2ccccc2O)CC1)c1ccc(Br)cc1	1	-6	1	10	22*	-35
CC1CN(S(=O)(=O)c2ccc(C(=O)NCCCn3ccnc3)cc2)CC(C)O1 (configuration not stated)	-12	-8	0	16	8	-5
CC(=O)Nc1ccc(NS(=O)(=O)c2ccc(-c3cnc(C4CC4)o3)cc2)cc1	-3	4	1	11	-5	15
O=C(c1ccco1)N(Cc1ccco1)Cc1cc2ccccc2[nH]c1=O	-6	7	1	9	-9	11
COc1ccc(C(=O)Nc2cccc(-c3csc(C)n3)c2)cc1S(=O)(=O)N1CCCC1	-3	2	8	-10	-14	36*
O=C(COc1ccc2ccccc2c1Br)Nc1ccncc1	5	11	15*	-12	-6	30*
O=C(O)C1CC=CCC1C(=O)NCc1ccc(Cl)c(Cl)c1 (configuration not stated)	-3	-2	2	6	8	-4
CC(Oc1ccc(Cl)cc1)C(=O)NNC(=S)NC(=O)c1ccco1 (configuration not stated)	51*	-3	32*	6	-10	-2

Screening results from PubChem.
